Measured values as given in PubChem BioAssay (NCATS).
Records with an inconclusive call do not appear. Calls of active or inactive are those of the source. The call rests on the fitted dose curve; in most records, active means well fitted curve in the direction sought with a large enough effect; inconclusive means small, poorly fitted or top-dose-only effect, or another doubt; inactive means no such curve, though single readings can be large; an effect the other way counts as inactive or inconclusive.

Legend:
[1] = system: NIH3T3; test: Cytotoxic Profiling of Annotated Libraries Using Quantitative High-Throughput Screening (AID 1296008); details: Five cell lines viability, CellTiter-Glo ATP luminescence, 48-72 h; max response: stronger effect = lower value; further: nearly all actives have a fitted effect of over 60% in size
Method in brief: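 Compounds were pin-transferred onto cells and incubated 48 or 72 hr at 37 degree Celsius, 95% humidity. CellTiter-Glo was added, plates sat 10 min at room temperature, then ATP-coupled luminescence was imaged as the viability read-out.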

[2] = system: HACAT; test: qHTS assay to identify novel small-molecules to repurpose for Merkel cell carcinoma treatment (AID 1296009); details: MCC and control cell lines, CellTiter-Glo viability, 72 h; at 44.8 µM (top of the series) unless noted; further: nearly all actives have a fitted effect of over 60% in size
Method in brief: (§1)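 Cells exposed to NPC (8-point) and MIPE (11-point) compound dilutions for 72 hr at 37 degree celsius; viability read by CellTiter-Glo luminescence, normalized to no-cell and DMSO in-plate controls.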

[3] = system: MCC-13; test: as above; details: MCC and control cell lines, CellTiter-Glo viability, 72 h; series mostly up to 46 µM
Method in brief: as §1

[4] = system: MCC-26; test: as above; details: MCC and control cell lines, CellTiter-Glo viability, 72 h; series mostly up to 46 µM
Method in brief: as §1

[5] = system: MKL-1; test: as above; details: MCC and control cell lines, CellTiter-Glo viability, 72 h; series mostly up to 46 µM
Method in brief: as §1

[6] = system: MKL-2; test: as above; details: MCC and control cell lines, CellTiter-Glo viability, 72 h; series mostly up to 46 µM
Method in brief: as §1

[7] = system: UISO; test: as above; details: MCC and control cell lines, CellTiter-Glo viability, 72 h; series mostly up to 46 µM
Method in brief: as §1

[8] = system: WaGa; test: as above; details: MCC and control cell lines, CellTiter-Glo viability, 72 h; series mostly up to 46 µM
Method in brief: as §1

[9] = system: C33A; test: Primary qHTS to identify gynecologic anti-cancer compounds using libraries of approved drugs and bioactive compounds (AID 1345084); details: Gynecologic cancer cell panel viability, ATPlite luminescence, 48 h; series mostly up to 57.5 µM; further: nearly all actives have a fitted effect of over 55% in size
Method in brief: (§2)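 Cells, 1,000 per well, plated 16 h, then exposed 48 h at 37 C to compounds. Viability by ATPlite luminescence after 15 min at room temperature.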

[10] = system: CAOV3; test: as above; details: Gynecologic cancer cell panel viability, ATPlite luminescence, 48 h; series mostly up to 57.5 µM
Method in brief: as §2

[11] = system: CASKI; test: as above; details: Gynecologic cancer cell panel viability, ATPlite luminescence, 48 h; series mostly up to 57.5 µM
Method in brief: as §2

[12] = system: Es-2; test: as above; details: Gynecologic cancer cell panel viability, ATPlite luminescence, 48 h; series mostly up to 57.5 µM
Method in brief: as §2

[13] = system: HeLa; test: as above; details: Gynecologic cancer cell panel viability, ATPlite luminescence, 48 h; series mostly up to 57.5 µM
Method in brief: as §2

[14] = system: Hek293T; test: as above; details: Gynecologic cancer cell panel viability, ATPlite luminescence, 48 h, control line for the selectivity index; series mostly up to 57.5 µM
Method in brief: as §2

[15] = system: JEG-3; test: as above; details: Gynecologic cancer cell panel viability, ATPlite luminescence, 48 h; series mostly up to 57.5 µM
Method in brief: as §2

[16] = system: OV90; test: as above; details: Gynecologic cancer cell panel viability, ATPlite luminescence, 48 h; series mostly up to 57.5 µM
Method in brief: as §2

[17] = system: PA-1; test: as above; details: Gynecologic cancer cell panel viability, ATPlite luminescence, 48 h; series mostly up to 57.5 µM
Method in brief: as §2

[18] = system: HEK293T; test: qHTS assay to identify novel small-molecules to repurpose for Merkel cell carcinoma treatment (AID 1296009); details: MCC and control cell lines, CellTiter-Glo viability, 72 h; at 44.8 µM (top of the series) unless noted; further: nearly all actives have a fitted effect of over 60% in size
Method in brief: as §1

[19] = system: SKOV3; test: Primary qHTS to identify gynecologic anti-cancer compounds using libraries of approved drugs and bioactive compounds (AID 1345084); details: Gynecologic cancer cell panel viability, ATPlite luminescence, 48 h; series mostly up to 57.5 µM; further: nearly all actives have a fitted effect of over 55% in size
Method in brief: as §2

[20] = system: NIH3T3; test: qHTS assay to identify novel small-molecules to repurpose for Merkel cell carcinoma treatment (AID 1296009); details: MCC and control cell lines, CellTiter-Glo viability, 72 h; at 44.8 µM (top of the series) unless noted; further: nearly all actives have a fitted effect of over 60% in size
Method in brief: as §1
On the % scale 0 is the no-effect control and ±100 the full control effect.

CCCN1CCCC[C@H]1C(=O)Nc1c(C)cccc1C
inactive: max response [1] -2.9% | outcome [2] | Potency [3] | Potency [4] | Potency [5] | Potency [6] | Potency [7] | Potency [8] | Potency [9] | Potency [10] | Potency [11] | Potency [12] | Potency [13] | Potency [14] | Potency [15] | Potency [16] | Potency [17]

CC(=O)OCC(=O)[C@@]12N=C(C)O[C@@H]1C[C@H]1[C@@H]3CCC4=CC(=O)C=C[C@]4(C)[C@H]3[C@@H](O)C[C@@]12C
inactive: max response [1] -1.08% | outcome [2] | outcome [18] | Potency [3] | Potency [4] | Potency [5] | Potency [6] | Potency [7] | Potency [8] | Potency [9] | Potency [10] | Potency [11] | Potency [12] | Potency [13] | Potency [14] | Potency [15] | Potency [16] | Potency [17] | Potency [19]

O=C(O)CNC(=O)c1ccccc1
inactive: outcome [1] | outcome [2] | Potency [3] | Potency [4] | Potency [5] | Potency [6] | outcome [20] | Potency [7] | Potency [8] | Potency [9] | Potency [10] | Potency [11] | Potency [12] | Potency [13] | Potency [14] | Potency [15] | Potency [16] | Potency [17] | Potency [19]

OC[C@H]1O[C@H](O[C@]2(CCl)O[C@H](CCl)[C@@H](O)[C@@H]2O)[C@H](O)[C@@H](O)[C@H]1Cl
inactive: max response [1] -17.4% | outcome [1] | outcome [18] | Potency [3] | Potency [4] | Potency [5] | Potency [6] | outcome [20] | Potency [7] | Potency [8] | Potency [9] | Potency [10] | Potency [11] | Potency [12] | Potency [13] | Potency [14] | Potency [15] | Potency [16] | Potency [17] | Potency [19]

CCN(CCCCOC(=O)c1ccc(OC)c(OC)c1)C(C)Cc1ccc(OC)cc1 (stereo not given)
inactive: max response [1] -18.2% | outcome [2] | Potency [3] | Potency [4] | Potency [5] | Potency [6] | Potency [7] | Potency [8] | Potency [9] | Potency [10] | Potency [11] | Potency [12] | Potency [13] | Potency [14] | Potency [15] | Potency [17] | Potency [19]

CC(=O)O[C@]1(C(C)=O)CC[C@H]2[C@@H]3C[C@H](C)C4=CC(=O)CC[C@]4(C)[C@H]3CC[C@@]21C
inactive: max response [1] -18.3% | outcome [1] | Potency [3] | Potency [4] | Potency [5] | Potency [6] | outcome [20] | Potency [7] | Potency [8] | Potency [9] | Potency [10] | Potency [11] | Potency [12] | Potency [13] | Potency [14] | Potency [15] | Potency [16] | Potency [17] | Potency [19]

CCCCC(=O)O[C@]1(C(=O)CO)CC[C@H]2[C@@H]3CCC4=CC(=O)CC[C@]4(C)[C@H]3[C@@H](O)C[C@@]21C
inactive: max response [1] 1.69% | outcome [2] | Potency [3] | Potency [4] | Potency [5] | Potency [6] | Potency [7] | Potency [8] | Potency [9] | Potency [10] | Potency [11] | Potency [12] | Potency [13] | Potency [14] | Potency [15] | Potency [16] | Potency [17] | Potency [19]

CN1[C@@H]2CC[C@H]1CC(OC(=O)c1c[nH]c3ccccc13)C2 (stereo not given in full)
inactive: outcome [1] | outcome [2] | outcome [18] | Potency [3] | Potency [5] | Potency [6] | outcome [20] | Potency [7] | Potency [8] | Potency [9] | Potency [10] | Potency [11] | Potency [12] | Potency [13] | Potency [14] | Potency [15] | Potency [16] | Potency [17]

CCCCS(=O)(=O)N[C@@H](Cc1ccc(OCCCCC2CCNCC2)cc1)C(=O)O
inactive: max response [1] -1.76% | outcome [1] | outcome [2] | Potency [3] | Potency [4] | Potency [5] | Potency [6] | outcome [20] | Potency [7] | Potency [8] | Potency [9] | Potency [10] | Potency [11] | Potency [12] | Potency [13] | Potency [14] | Potency [15] | Potency [16] | Potency [17] | Potency [19]

CN1CCN(C(c2ccccc2)c2ccccc2)CC1
inactive: max response [1] 3.7% | outcome [1] | outcome [2] | Potency [3] | Potency [4] | Potency [5] | Potency [6] | outcome [20] | Potency [7] | Potency [8] | Potency [9] | Potency [10] | Potency [11] | Potency [12] | Potency [13] | Potency [14] | Potency [15] | Potency [16] | Potency [17] | Potency [19]

N[C@H](Cc1c[nH]c2ccccc12)C(=O)O
inactive: max response [1] 3.07% | outcome [2] | outcome [18] | Potency [3] | Potency [5] | Potency [6] | Potency [8] | Potency [9] | Potency [10] | Potency [11] | Potency [12] | Potency [13] | Potency [14] | Potency [15] | Potency [16] | Potency [17] | Potency [19]

Cc1c(C(C)C)c(=O)n(-c2ccccc2)n1C
inactive: max response [1] 0.732% | outcome [2] | outcome [18] | Potency [3] | Potency [4] | Potency [5] | Potency [6] | Potency [7] | Potency [8] | Potency [9] | Potency [10] | Potency [11] | Potency [13] | Potency [14] | Potency [15] | Potency [16] | Potency [17] | Potency [19]

Cc1ccc(Nc2c(F)cccc2Cl)c(CC(=O)O)c1
inactive: max response [1] 2.46% | outcome [2] | Potency [3] | Potency [4] | Potency [5] | Potency [6] | Potency [7] | Potency [8] | Potency [9] | Potency [10] | Potency [11] | Potency [12] | Potency [13] | Potency [14] | Potency [15] | Potency [16] | Potency [17] | Potency [19]
